Records with an inconclusive call do not appear. Active and inactive are the calls of the source. Calls come from the whole dose curve; as a rule, active = well fitted curve in the direction sought with a large enough effect; inconclusive = small, poorly fitted or top-dose-only effect, or another doubt; inactive = no such curve, though single readings can be large or run the other way.
experiment: qHTS Assay for Identifying Gametocytocidal Compounds (AID 743244);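 for max response: actives lower the fluorescent signal which means gametocytes are killed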; settings: P. falciparum 3D7 stage III-V gametocytes, alamarBlue, 72 h; max response: active compounds read low
In short: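 A resazurin-based viability read-out was applied to mature P. falciparum gametocytes: 72 h compound treatment, then 24 h dye incubation, with falling fluorescence signalling gametocytocidal effect.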
% is set by controls: 0 for no effect and ±100 for the full control effect; potency is the fitted concentration of half-maximal effect.

SMILES | max response | Potency
CCCCS(=N)(=O)CC[C@H](N)C(=O)O (stereo partly drawn) | 6.27% (inactive) | 
CSC(=N)N | 32.5% (inactive) | 
C[C@H]1CC2C3CCC4=CC(=O)C=C[C@]4(C)[C@@]3(Cl)[C@@H](O)C[C@]2(C)[C@@]1(O)C(=O)CO (stereo partly drawn) | -6.5% (inactive) | 
CN1Cc2sccc2C(c2ccc(O)c(O)c2)C1 (stereo not drawn) |  | 891 nM (active)
OCC1NCC(O)C(O)C1O (stereo not drawn) | 29.9% (inactive) | 
O=C(O)Cc1c[nH]c2ccc(O)cc12 | -2.34% (inactive) | 
CCOC(=O)C12CC1/C(=N/O)c1ccccc1O2 (stereo not drawn) | 0.715% (inactive) | 
Nc1ccc(N2C(=O)c3ccccc3C2=O)c(Cl)c1 | 6.35% (inactive) | 
C=CC[C@H](N)C(=O)O | 18.7% (inactive) | 
COc1ccc2c(c1)c(CC(=O)O)c(C)n2C(=O)c1ccccc1 | 11.3% (inactive) | 
CC(N)=O | 12.7% (inactive) | 
N#C/C(=C\c1ccc(O)c(O)c1)C(=O)NCCc1ccccc1 | 5.86% (inactive) | 
NCC(O)C1CCCCCCC1 (stereo not drawn) | 18.9% (inactive) | 
C[N+](C)(C)CC=O | 21.1% (inactive) | 
CC(=O)NNC(=O)N1Cc2ccccc2Oc2ccc(Cl)cc21 | 7.75% (inactive) | 
CCCn1c(=O)c2c(ncn2C)n(CCC)c1=O | 12.3% (inactive) | 
COc1ccc(CCn2nnnc2C2(c3ccc(C)cc3)CC2)cc1 | 13.1% (inactive) | 
CNCCNS(=O)(=O)c1cccc2cnccc12 | 18.9% (inactive) | 
CN(C)S(=O)(=O)c1ccc2c(c1)/C(=C/c1cc3c([nH]1)CCCC3)C(=O)N2 | -2.03% (inactive) | 

SMILES | max response | Potency
O=c1onc2n1-c1cc(Br)ccc1OC2 | 20.4% (inactive) | 
Fc1ccc(CN(C2=NCCN2)c2c(Cl)cccc2Cl)cc1 | -2.54% (inactive) | 
NCCC1CCCC(CCN)N1 (stereo not drawn) | 30.6% (inactive) | 
O=C(O)C1=CCCNC1 | 15% (inactive) | 
Cn1c(=O)c2[nH]c(-c3ccc(S(=O)(=O)O)cc3)nc2n(C)c1=O | 26.7% (inactive) | 
N[C@H]1CONC1=O | 7.19% (inactive) | 
CC1CNCCN1S(=O)(=O)c1cccc2cnccc12 (stereo not drawn) | 22.5% (inactive) | 
CCCCOc1cc(CC2CNC(=O)N2)ccc1OC (stereo not drawn) | 22.4% (inactive) | 
CC(C)(C)NCC(O)COc1cccc2[nH]c(=O)[nH]c12 (stereo not drawn) | 25.5% (inactive) | 
O=C(O)c1ccccc1Nc1ccccc1 | 4.62% (inactive) | 
N=S(=O)(O)Cc1noc2ccccc12 | 7.99% (inactive) | 
CCN(CC)CCCCCCCCOC(=O)c1cc(OC)c(OC)c(OC)c1 | 31.2% (inactive) | 
O=c1[nH]c2cc(Cl)ccc2c(O)c1-c1ccc(Oc2ccccc2)cc1 | 17.9% (inactive) | 
Nc1nc2c(cnn2CCc2ccccc2)c2nc(-c3ccco3)nn12 | -5.77% (inactive) | 
NS(=O)(=O)c1cccc2c1c([N+](=O)[O-])cc1nc(O)c(O)nc12 | 24.6% (inactive) | 
Oc1cc(O)c2c(c1)O[C@H](c1ccc(O)c(O)c1)[C@@H](O)C2 | -4.64% (inactive) | 
Cc1ccc([N+](=O)[O-])cc1S(=O)(=O)N(C)C | 4.81% (inactive) | 
COc1cc(/C=C(\C#N)C(=O)c2ccc(O)c(O)c2)cc(I)c1O | 9.56% (inactive) | 
CNc1ncnc2c1ncn2[C@H]1C[C@H](OP(=O)(O)O)[C@@H](COP(=O)(O)O)O1 | 21.7% (inactive) | 

Reference: PubChem BioAssay (NCATS)
